The campaign covered roughly 64,000 compounds. Fewer than 10 were called active.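 The calls were made as follows: active = activation factor of at least 2 at 20 µM, relative to controls; inactive = the rest.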 The list is a sample of the results.

The text below walks through data of PubChem BioAssay AID813 (Sanford-Burnham Center for Chemical Genomics, 2007).

Alkaline phosphatase, tissue-nonspecific isozyme (Homo sapiens), sequence (P05186 whole entry, looked up): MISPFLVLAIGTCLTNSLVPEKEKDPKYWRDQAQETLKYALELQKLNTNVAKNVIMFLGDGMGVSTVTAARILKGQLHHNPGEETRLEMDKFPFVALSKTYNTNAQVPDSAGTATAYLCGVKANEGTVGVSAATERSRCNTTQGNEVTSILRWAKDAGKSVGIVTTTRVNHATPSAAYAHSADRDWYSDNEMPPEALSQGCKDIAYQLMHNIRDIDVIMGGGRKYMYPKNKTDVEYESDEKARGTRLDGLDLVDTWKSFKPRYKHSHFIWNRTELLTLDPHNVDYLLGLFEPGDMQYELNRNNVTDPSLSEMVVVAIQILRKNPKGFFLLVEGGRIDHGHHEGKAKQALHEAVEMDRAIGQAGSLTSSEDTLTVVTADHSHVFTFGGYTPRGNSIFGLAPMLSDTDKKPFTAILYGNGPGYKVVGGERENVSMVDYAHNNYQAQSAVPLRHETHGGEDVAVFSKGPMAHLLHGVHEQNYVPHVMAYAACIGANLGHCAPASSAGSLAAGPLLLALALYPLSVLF

The assay concerns the target Alkaline phosphatase, tissue-nonspecific isozyme (Homo sapiens) (UniProt P05186). As to the kind of experiment: human TNAP enzyme activators, primary screen, biochemical, luminescent, intermediate phosphate acceptor level (AID 813). Conditions: purified TNAP, CDP-star luminescence, 100 mM DEA, 30 min; at 20 µM; active compounds read high; scale: 0 levamisole-inhibited, 1 vehicle-only enzyme.
Regarding `COc1cc(C(O)c2nc3ccccc3n2C)cc(OC)c1OC` (stereo not given), the activation factor is 0.9 (inactive).
The figure for `CC1(C)Cc2c(C#N)c(SCc3nc4ccccc4[nH]3)nc(N3CCOCC3)c2CO1` is 1 (inactive); for `Cc1cc(N2C(=O)C(=O)/C(=C(/O)c3ccc(Cl)cc3)C2c2cccc(Br)c2)no1` (stereo not given) it is 0.8 (inactive).
Consider `CN(C)/C=C1/C(=O)Nc2ccccc21`, for which the activation factor was 0.9 (inactive).
For the molecule `CCOc1ccc(N(CC(=O)OC)S(=O)(=O)c2c(C)noc2C)cc1`, the activation factor was 0.9 (inactive).
The same measure for `Cc1ccc(S(=O)(=O)NCC(=O)N(CC(=O)NC2CCCCC2)Cc2ccco2)cc1`: 0.9 (inactive); for `CCn1cc(C(=O)N2CCN(C3CCCCC3)CC2)c2cc(OC)c(OC)cc2c1=O`: 0.9 (inactive).
In the case of `CSc1nc(O)c(Cc2ccccc2)c(=O)[nH]1`, the activation factor was 1 (inactive).
Regarding `COc1cccc(N2CC(C(=O)Nc3c(C)cccc3C)CC2=O)c1` (stereo not given), the activation factor was 1 (inactive).
The same measure for `Cc1coc2c(O)cc3c(c12)OC1(N2CCCCC2)C(=O)NCCCC31` (stereo not given): 0.9 (inactive); for `O=C(OCCO)c1cc(Cl)c(C(=O)OCCO)cc1Cl`: 0.9 (inactive).
The figure for `Cc1cc(Nc2cccc(C)c2C)n2ncnc2n1` is 1 (inactive); for `Cc1ccc(C(=O)O)cc1S(=O)(=O)NCC1CCCO1` (stereo not given) it is 0.9 (inactive).
The same measure for `CC(Nc1nc(N2CCCC2)nc2ccccc12)c1ccccc1` (stereo not given): 1 (inactive); for `Cc1ccc(S(=O)(=O)NCc2csc(C)n2)c(C)c1`: 0.9 (inactive); for `Cc1nn(-c2ccccc2)c2sc(C(=O)N(Cc3ccco3)C(C)C(=O)NC(C)(C)C)cc12` (stereo not given): 0.9 (inactive).
For `O=C(CC1(O)C(=O)N(CN2CCOCC2)c2ccccc21)c1ccccc1` (stereo not given), the activation factor is 0.9 (inactive).
The figure for `O=C1CC(Cc2ccccc2)C(=O)N1c1ccc(Cl)cn1` (stereo not given) is 1 (inactive).
As to `COc1ccc2occ(C(=O)c3ccc(N=C(C)N(C)C)cc3)c2c1`, the activation factor was 0.9 (inactive).
The same measure for `CCOC(=O)c1c(N)c(C#N)nn1-c1ccccc1C(=O)OC`: 0.8 (inactive); for `Cc1ccc(S(=O)(=O)N2CCC(C(=O)OCC(=O)N3CC(=O)Nc4ccccc43)CC2)cc1`: 0.9 (inactive).
The same measure for `CCOc1cc(/C=N/O)cc(Br)c1OC`: 0.9 (inactive); for `Cc1cc(Nc2ccccc2)n(CCC#N)n1`: 1 (inactive).
Consider `Cc1cc(Cl)c(S(=O)(=O)Nc2ccc3c(c2)OCCO3)cc1OCC(N)=O`, for which the activation factor was 0.9 (inactive).
The figure for `COc1ccc(C2C3=C(OC(C)=O)c4ccccc4C3=Nc3c2c(=O)n(C)c(=O)n3C)cc1` (stereo not given) is 0.8 (inactive); for `CCc1c(C)c2c(C)[nH]nc2oc1=O` it is 0.8 (inactive); for `CSc1ccc(S(=O)(=O)NCc2ccc(Cl)cc2)cc1` it is 0.8 (inactive).
The same measure for `O=C(O)CC(c1ccccc1)n1cnnn1` (stereo not given): 1 (inactive); for `CC(C)c1cc(C(=O)O)on1`: 1 (inactive).
`O=C(CCN1C(=O)c2ccccc2C1=O)Nc1ccncc1`: the activation factor is 1 (inactive).
The figure for `CCOc1cccc(-n2nnnc2-c2ccc(OC)cc2)c1` is 0.8 (inactive).
The same measure for `C=CCn1c(SCC(=O)NC23CC4CC(CC(C4)C2)C3)nc(O)cc1=O`: 0.9 (inactive); for `CC(=O)N(CC1CCCO1)C1(C(=O)NC2CCCC2)CCCCC1` (stereo not given): 1 (inactive); for `Cc1cc2cc(CNC(=O)c3ccc(S(=O)(=O)N4CCOCC4)cc3)ccc2[nH]1`: 1 (inactive).
The same measure for `Cc1cccc(OCc2nnc(SCC(=O)N3CCN(C(=O)c4ccco4)CC3)n2C)c1C`: 0.9 (inactive).
